{"source": "PubChem BioAssay (EPA / NIEHS)", "key": {"[1]": {"assay": "CCTE_Mundy_HCI_hNP1_Pro_ResponderAvgInten: CCTE's Proliferation Assay in human neuroprogenitor cells, Mundy Lab (AID 2284224; active = hit-call score of the fitted dose curve at least 0.9, where 1 is the maximum)", "in_short": "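Proliferation was scored as BrdU labelling intensity in human neural progenitors derived from WA09 embryonic cells, measured 26.25 hours after chemical dosing. Activity was fitted relative to DMSO.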"}, "[2]": {"assay": "CCTE_Mundy_HCI_Cortical_NOG_NeuronCount: CCTE's Neurite Outgrowth Assay in rat cortical cells for Neuron Count, Mundy Lab (AID 2284236; active = hit-call score of the fitted dose curve at least 0.9, where 1 is the maximum;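 note: cells exposed to compound for about 48 hours before fixation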)", "in_short": "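Read-out: neuron number by high-content imaging of betaIII-tubulin (Alexa Fluor-488) and Hoechst-labelled rat primary cortical cells.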"}, "[3]": {"assay": "CCTE_Mundy_HCI_Cortical_NOG_BPCount: CCTE's Neurite Outgrowth Assay in rat cortical cells for Branch Point Count, Mundy Lab (AID 2284237);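 note: branch points counted about two days after chemical exposure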", "in_short": "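Measured 50.33 h after dosing, this morphology endpoint uses rat primary cortical cultures labelled for betaIII-tubulin. Branch points are quantified by high-content imaging, with DMSO as negative control and baseline.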"}, "[4]": {"assay": "CCTE_Mundy_HCI_hNP1_Casp3_7: CCTE's Caspase-Glo 3/7 Assay in human neuroprogenitor cells for Apoptosis, Mundy Lab (AID 2284240)", "in_short": "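Apoptosis is scored by activated caspase-3/7 luminescence in WA09-derived neural progenitor cells, measured 26.5 h after chemical dosing. Values represent gain of signal relative to DMSO vehicle.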"}, "[5]": {"assay": "CCTE_Mundy_HCI_Cortical_Synap_Neur_Matur_NeuronCount: CCTE's Synaptogenesis and Neurite Maturation Assay in rat cortical cells for Neuron Count, Mundy Lab (AID 2284242; active = hit-call score of the fitted dose curve at least 0.9, where 1 is the maximum)", "in_short": "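Measured at DIV 12: fluorescently labelled neurons (Hoechst nuclei, MAP2) in rat primary cortical cultures, counted by high-content imaging. AraC suppressed glia from DIV 5; DMSO served as negative control.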"}, "[6]": {"assay": "IUF_NPC2a_radial_glia_migration_120hr: Leibniz Research Institute for Environmental Medicine (IUF) 120-hour Neural Progenitor Cell Migration Assay for Radial Glia Migration (NPC2a) (AID 2284298)", "in_short": "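Human fetal-cortex neural progenitor spheres (0.3 mm) plated on poly-D-lysine/laminin in N2 differentiation medium, exposed 120 h at 37C with half-medium renewal at day 3. Radial glia migration distance (um) measured from Hoechst-stained nuclei images; DMSO baseline.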"}, "[7]": {"assay": "IUF_NPC2a_radial_glia_migration_72hr: Leibniz Research Institute for Environmental Medicine (IUF) 72-hour Neural Progenitor Cell Migration Assay for Radial Glia Migration (NPC2a) (AID 2284299)", "in_short": "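Spheres of human primary neural progenitors migrate on poly-D-lysine/laminin under compound exposure at 37C, 5% CO2. The 72 h radial glia migration distance comes from brightfield images, measured manually.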"}, "[8]": {"assay": "IUF_NPC3_neuronal_differentiation_120hr: Leibniz Research Institute for Environmental Medicine (IUF) 120-hour Neuronal Differentiation Assay (NPC3) (AID 2284301)", "in_short": "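Value is percent TUBB3-positive neurons among Hoechst-stained nuclei in the migration area, scored by trained CNN after 120 h differentiation. Primary hNPC spheres on poly-D-lysine/laminin, N2 medium, continuous dosing from day 0, half-refeed day 3; DMSO reference.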"}, "[9]": {"assay": "IUF_NPC4_neurite_length_120hr: Leibniz Research Institute for Environmental Medicine (IUF) 120-hour Neuronal Morphology Assay for Neurite Length (NPC4) (AID 2284302)", "in_short": "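Neurite length, the mean in um across TUBB3-stained neurons, is derived by skeletonization of high-content images after 120 h differentiation. Compound exposure, 7 concentrations plus solvent control, ran from plating of hNPC spheres on poly-D-lysine/laminin, with medium half-replaced on day 3.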"}, "[10]": {"assay": "IUF_NPC5_oligodendrocyte_differentiation_120hr: Leibniz Research Institute for Environmental Medicine (IUF) 120-hour Oligodendrocyte Differentiation Assay (NPC5) (AID 2284304; active = hit-call score of the fitted dose curve at least 0.9, where 1 is the maximum;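 note: share of O4-positive cells among Hoechst nuclei found by CNN image analysis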)", "in_short": "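Human fetal neural progenitor spheres (0.3 mm) plated on poly-D-lysine/laminin in N2 differentiation medium and exposed for 120 h at 7 concentrations, with half-medium renewal at day 3. O4-positive cells identified by CNN, expressed as percent of Hoechst nuclei.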"}, "[11]": {"assay": "IUF_NPC4_neurite_area_120hr: Leibniz Research Institute for Environmental Medicine (IUF) 120-hour Neuronal Morphology Assay for Neurite Area (NPC4) (AID 2284305; active = hit-call score of the fitted dose curve at least 0.9, where 1 is the maximum)", "in_short": "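Neurite area (pixels, nuclei excluded) of TUBB3-positive neurons from hNPC spheres differentiating 5 days under continuous exposure at 37 C, 5% CO2. High-content imaging; loss of signal versus DMSO control across 7 concentrations.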"}, "[12]": {"assay": "IUF_NPC2-5_cytotoxicity_120hr: Cytotoxicity Assessment at 120 hours in the Leibniz Research Institute for Environmental Medicine (IUF) Neural Progenitor Cell Migration and Differentiation Assay (NPC2-5) (AID 2284307; active = hit-call score of the fitted dose curve at least 0.9, where 1 is the maximum)", "in_short": "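Human fetal (GW 16-19) neural progenitor spheres (0.3 mm) plated on poly-D-lysine/laminin in N2 differentiation medium, exposed 120 h with half-medium renewal at day 3; 7 concentrations plus solvent control, DMSO ≤0.1%. LDH release in supernatant read by resorufin fluorescence.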"}, "[13]": {"assay": "IUF_NPC2-5_cell_number_120hr: Cell Number Assessment at 120 hours in the Leibniz Research Institute for Environmental Medicine (IUF) Neural Progenitor Cell Migration and Differentiation Assay (NPC2-5) (AID 2284308)", "in_short": "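Human fetal neural progenitor spheres (0.3 mm) plated on poly-D-lysine/laminin in N2 differentiation medium, exposed five days across 7 concentrations with half-medium refresh at day 3. Hoechst-positive nuclei counted in migration area at 120 h, relative to DMSO.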"}, "[14]": {"assay": "IUF_NPC2-5_viability_120hr: Viability Assessment at 120 hours in the Leibniz Research Institute for Environmental Medicine (IUF) Neural Progenitor Cell Migration and Differentiation Assay (NPC2-5) (AID 2284312)", "in_short": "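Alamar blue resorufin fluorescence read after 5 days of differentiation, with compound present from day 0 and replenished at day 3. Primary hNPC spheres on laminin-coated plates, 37C; seven concentrations plus solvent control, fitted against DMSO.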"}, "[15]": {"assay": "CCTE_Harrill_HTTr_Viability_MCF7: CCTE's 6-hour Cell Viability Assessment for the High-Throughput Transcriptomics (HTTr) Platform, in MCF-7 cells cultured in DMEM + 10% fetal bovine serum, Harrill Lab (AID 2284010)", "in_short": "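Eight-point concentration series, six-hour exposure. Propidium iodide exclusion imaged to assess membrane integrity as a cytotoxicity readout; bidirectional fitting was done with DMSO as negative control and activity baseline.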"}, "[16]": {"assay": "CCTE_Harrill_HTTr_Apoptosis_MCF7: CCTE's 6-hour Apoptosis Assessment for the High-Throughput Transcriptomics (HTTr) Platform, in MCF-7 cells cultured in DMEM + 10% fetal bovine serum, Harrill Lab (AID 2284011)", "in_short": "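MCF-7 cells in DMEM + 10% FBS exposed 6 h to chemicals over an eight-point dilution series. Caspase-3/7 activation imaged by high-content CellEvent Green staining; fitted bidirectionally versus DMSO.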"}, "[17]": {"assay": "CCTE_Harrill_HTTr_CellCount_MCF7: CCTE's Cell Proliferation Assessment for the High-Throughput Transcriptomics (HTTr) Platform, Harrill Lab (AID 2284012; active = hit-call score of the fitted dose curve at least 0.9, where 1 is the maximum;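 note: intended direction is loss of nuclei count meaning fewer cells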)", "in_short": "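For this full-screen endpoint, MCF-7 cultures received eight compound dilutions for six hours. Well nuclei counts from Hoechst imaging were analyzed relative to DMSO.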"}, "[18]": {"biological_target": "Ratio of Nucleoli Translocation and Cytoplasm, AR (gene 367) (UniProt P10275)", "sequence (P10275 whole entry, looked up)": "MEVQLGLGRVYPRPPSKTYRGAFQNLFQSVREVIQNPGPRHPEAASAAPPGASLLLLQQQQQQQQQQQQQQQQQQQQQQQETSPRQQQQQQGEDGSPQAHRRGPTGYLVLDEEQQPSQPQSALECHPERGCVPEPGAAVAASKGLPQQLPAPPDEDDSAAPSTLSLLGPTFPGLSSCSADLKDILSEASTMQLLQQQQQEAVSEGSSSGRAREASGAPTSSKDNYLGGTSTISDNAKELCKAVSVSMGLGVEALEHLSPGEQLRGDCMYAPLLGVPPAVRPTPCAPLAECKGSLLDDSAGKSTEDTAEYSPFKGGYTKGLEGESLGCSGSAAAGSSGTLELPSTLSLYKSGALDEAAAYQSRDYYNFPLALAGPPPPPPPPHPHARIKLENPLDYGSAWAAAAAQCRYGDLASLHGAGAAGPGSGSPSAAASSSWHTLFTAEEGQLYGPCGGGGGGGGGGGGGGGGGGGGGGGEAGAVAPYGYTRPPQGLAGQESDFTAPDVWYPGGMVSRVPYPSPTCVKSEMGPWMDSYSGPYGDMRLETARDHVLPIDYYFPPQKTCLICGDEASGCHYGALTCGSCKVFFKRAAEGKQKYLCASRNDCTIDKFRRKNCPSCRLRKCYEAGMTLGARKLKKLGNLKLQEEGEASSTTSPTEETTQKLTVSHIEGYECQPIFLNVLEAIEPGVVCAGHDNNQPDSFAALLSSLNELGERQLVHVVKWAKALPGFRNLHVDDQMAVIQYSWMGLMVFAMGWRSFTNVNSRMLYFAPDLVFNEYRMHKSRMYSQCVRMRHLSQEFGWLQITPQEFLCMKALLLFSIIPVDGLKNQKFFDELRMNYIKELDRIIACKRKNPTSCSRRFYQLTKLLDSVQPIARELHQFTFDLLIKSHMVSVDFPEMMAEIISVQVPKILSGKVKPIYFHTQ", "assay": "UPITT_HCI_U2OS_AR_TIF2_Nucleoli_Cytoplasm_Ratio_Antagonist: University of Pittsburgh U2OS Androgen Receptor-Transcriptional Intermediary Factor 2 (AR-TIF2) Antagonism High Content Imaging Assay for Ratio of Nucleoli Translocation and Cytoplasm (AID 2283999; active = hit-call score of the fitted dose curve at least 0.9, where 1 is the maximum;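 note: antagonists lower the DHT-driven ratio of nucleolar to cytoplasmic red signal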)", "in_short": "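This antagonist-mode endpoint tracks AR-RFP localisation, the nucleolus-to-cytoplasm intensity ratio, in TIF2-GFP-coexpressing U2OS cells. DMSO stays at or below 0.5%; testing spans 20 uM single-dose and 0.195–50 uM series, with DHT setting the activity baseline.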"}, "[19]": {"biological_target": "Ratio of Nucleoli Translocation and Cytoplasm, AR (gene 367) (UniProt P10275)", "assay": "UPITT_HCI_U2OS_AR_TIF2_Nucleoli_Cytoplasm_Ratio_Agonist: University of Pittsburgh U2OS Androgen Receptor-Transcriptional Intermediary Factor 2 (AR-TIF2) Agonism High Content Imaging Assay for Ratio of Nucleoli Translocation and Cytoplasm (AID 2284000; active = hit-call score of the fitted dose curve at least 0.9, where 1 is the maximum;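 note: hits raise the red nucleolar to cytoplasm ratio above vehicle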)", "in_short": "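Compounds tested at 20 uM final in primary screen (0.2% DMSO) and 0.195-50 uM final in dose-response (0.5% DMSO). Imaging of human U2OS cells bearing RFP-AR and GFP-TIF2; endpoint is nucleoli/cytoplasm red signal ratio, positive direction relative to DMSO.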"}}, "note": "Records with an inconclusive call do not appear. The source made the active and inactive calls. Rule for the calls, unless noted: active = hit-call score of the fitted dose curve at least 0.9, where 1 is the maximum; inactive = score below 0.9.", "data": [{"smiles": "O=[As]O", "values": [{"measurement": "AC50", "setting": "[1]", "value": "2790 nM (active)"}, {"measurement": "AC50", "setting": "[2]", "value": "3590 nM (active)"}, {"measurement": "AC50", "setting": "[3]", "value": "2610 nM (active)"}, {"measurement": "AC50", "setting": "[4]", "value": "3800 nM (active)"}, {"measurement": "AC50", "setting": "[5]", "value": "2740 nM (active)"}, {"measurement": "AC50", "setting": "[6]", "value": "805 nM (active)"}, {"measurement": "outcome", "setting": "[7]", "value": "inactive"}, {"measurement": "outcome", "setting": "[8]", "value": "inactive"}, {"measurement": "AC50", "setting": "[9]", "value": "752 nM (active)"}, {"measurement": "outcome", "setting": "[10]", "value": "inactive"}, {"measurement": "outcome", "setting": "[11]", "value": "inactive"}, {"measurement": "outcome", "setting": "[12]", "value": "inactive"}, {"measurement": "outcome", "setting": "[13]", "value": "inactive"}, {"measurement": "outcome", "setting": "[14]", "value": "inactive"}]}, {"smiles": "COP(=S)(Oc1cc(Cl)c(Br)cc1Cl)c1ccccc1", "note": "(stereo unspecified)", "values": [{"measurement": "outcome", "setting": "[15]", "value": "inactive"}, {"measurement": "outcome", "setting": "[16]", "value": "inactive"}, {"measurement": "outcome", "setting": "[17]", "value": "inactive"}]}, {"smiles": "Clc1c(Cl)c(Cl)c2c(c1Cl)Oc1c(Cl)c(Cl)c(Cl)c(Cl)c1O2", "values": [{"measurement": "outcome", "setting": "[18]", "value": "inactive"}, {"measurement": "outcome", "setting": "[19]", "value": "inactive"}, {"measurement": "outcome", "setting": "[16]", "value": "inactive"}, {"measurement": "outcome", "setting": "[17]", "value": "inactive"}]}]}
